Data as given in PubChem BioAssay (NCI).
The panel holds about 83,000 compounds, 20% with a hit somewhere; the sample as a whole holds those more often.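 Activity criterion: percent growth below 10, measured after cells in 96-well plates were exposed to a single compound concentration for 48 hours.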 The source made the active and inactive calls.

Columns and labels:
Test in all cases: NCI-60 one-dose screen, 48 h (100 = growth as untreated, 0 = no growth, -100 = all killed)
SR leukemia = conditions: 10 µM unless noted
RPMI-8226 leukemia = conditions: 10 µM unless noted
OVCAR-8 ovarian = conditions: 10 µM unless noted
OVCAR-5 ovarian = conditions: 10 µM unless noted
OVCAR-4 ovarian = conditions: 10 µM unless noted
SK-OV-3 ovarian = conditions: 10 µM unless noted
OVCAR-3 ovarian = conditions: 10 µM unless noted
HS 578T breast = conditions: 10 µM
NCI/ADR-RES ovarian = conditions: 10 µM unless noted
T-47D breast = conditions: 10 µM unless noted
BT-549 breast = conditions: 10 µM unless noted
MDA-MB-435 melanoma = conditions: 10 µM unless noted
SW-620 colon = conditions: 10 µM unless noted
MCF7 breast = conditions: 10 µM unless noted
HCT-116 colon = conditions: 10 µM unless noted
HCC-2998 colon = conditions: 10 µM unless noted
KM12 colon = conditions: 10 µM unless noted
IGROV1 ovarian = conditions: 10 µM unless noted

Measured: growth

COc1ccc(NC(=O)c2ccc(C(F)(F)F)nc2Nc2ccc(Cl)cc2C)cc1Cl
inactive: SR leukemia 23.6% | OVCAR-8 ovarian 15.6% | OVCAR-5 ovarian 10.1% | OVCAR-4 ovarian 24.6% | SK-OV-3 ovarian 45.4% | OVCAR-3 ovarian 15.5% | HS 578T breast 10.8% | NCI/ADR-RES ovarian 13.3% | T-47D breast 21.8% | BT-549 breast 19% | MDA-MB-435 melanoma 18.6% | SW-620 colon 13.4% | HCC-2998 colon 16.7% | KM12 colon 24.3%
active: RPMI-8226 leukemia -17.9% | MCF7 breast 9.61% | HCT-116 colon 3.71%

Fc1cc(-c2nnc3sc(-c4ccc(Cl)cc4)nn23)c(Cl)cc1Cl
inactive: SR leukemia 61.1% | RPMI-8226 leukemia 102% | OVCAR-8 ovarian 100% | OVCAR-5 ovarian 101% | OVCAR-4 ovarian 92.5% | SK-OV-3 ovarian 107% | IGROV1 ovarian 100% | HS 578T breast 66.1% | NCI/ADR-RES ovarian 104% | T-47D breast 87% | BT-549 breast 106% | SW-620 colon 96.5% | MCF7 breast 86.7% | HCT-116 colon 94.6% | HCC-2998 colon 106%

Cc1cc2nc3c(=O)[nH]c(=O)nc-3n(CC=O)c2cc1C
inactive: SR leukemia 129% | RPMI-8226 leukemia 140% | OVCAR-5 ovarian 96.2% | OVCAR-4 ovarian 100% | SK-OV-3 ovarian 106% | IGROV1 ovarian 88.7% | OVCAR-3 ovarian 106% | HS 578T breast 101% | NCI/ADR-RES ovarian 111% | T-47D breast 100% | BT-549 breast 113% | MDA-MB-435 melanoma 92.2% | SW-620 colon 99.9% | MCF7 breast 99% | HCT-116 colon 106% | HCC-2998 colon 111% | KM12 colon 107%

CCN(CC)CCCNc1cccc2c(C)cc(OC)nc12
inactive: SR leukemia 78.3% | RPMI-8226 leukemia 92.3% | OVCAR-8 ovarian 97.9% | OVCAR-5 ovarian 95.5% | SK-OV-3 ovarian 106% | IGROV1 ovarian 89.5% | OVCAR-3 ovarian 99.9% | HS 578T breast 96.4% | NCI/ADR-RES ovarian 95.9% | T-47D breast 98.7% | BT-549 breast 87.4% | MDA-MB-435 melanoma 115% | MCF7 breast 84.8% | HCT-116 colon 95.1% | HCC-2998 colon 90.2% | KM12 colon 100%

Clc1ccc2c(c1)-c1ccccc1C1=NCCN12
active: SR leukemia 8.25%
inactive: RPMI-8226 leukemia 33% | OVCAR-5 ovarian 41.2% | OVCAR-4 ovarian 44.4% | SK-OV-3 ovarian 36.9% | IGROV1 ovarian 24.3% | OVCAR-3 ovarian 41.1% | HS 578T breast 58.4% | NCI/ADR-RES ovarian 26.3% | T-47D breast 29.6% | BT-549 breast 71.5% | MDA-MB-435 melanoma 29.4% | SW-620 colon 22.5% | MCF7 breast 10.6% | HCT-116 colon 21% | HCC-2998 colon 40.7% | KM12 colon 33.3%

OC(c1cc2cc(Cl)ccc2c2cc(C(F)(F)F)ccc12)C1CCCCN1 (stereo unspecified)
inactive: BT-549 breast 54.7%
active: SR leukemia -75.3% | RPMI-8226 leukemia -48% | OVCAR-8 ovarian -74.6% | OVCAR-5 ovarian -77.8% | SK-OV-3 ovarian -0.379% | IGROV1 ovarian -67.4% | OVCAR-3 ovarian -94.8% | HS 578T breast -52.6% | NCI/ADR-RES ovarian -66.1% | T-47D breast -82.1% | SW-620 colon -78.3% | MCF7 breast -86.3% | HCT-116 colon -85.8% | HCC-2998 colon -86.9% | KM12 colon -90.9%

Cc1c(-c2ccc(-c3ccccc3F)cc2)nc2ccc(F)cc2c1C(=O)O
inactive: SR leukemia 23.4% | RPMI-8226 leukemia 23.3% | OVCAR-5 ovarian 34.8% | OVCAR-4 ovarian 75.1% | SK-OV-3 ovarian 65.1% | IGROV1 ovarian 44.6% | OVCAR-3 ovarian 55.9% | HS 578T breast 67% | NCI/ADR-RES ovarian 49.6% | T-47D breast 59.2% | BT-549 breast 45.5% | MDA-MB-435 melanoma 34.9% | SW-620 colon 38.9% | MCF7 breast 28.4% | HCT-116 colon 21% | HCC-2998 colon 37.7% | KM12 colon 35.2%

CCCCCCCCNC(C)C(O)c1ccc(SC(C)C)cc1 (stereo unspecified)
active: SR leukemia -55% | OVCAR-8 ovarian -5.31% | OVCAR-3 ovarian -83% | MDA-MB-435 melanoma -40.8% | SW-620 colon -63.6% | HCT-116 colon -96.9% | HCC-2998 colon -80.4% | KM12 colon -72.1%
inactive: RPMI-8226 leukemia 14.8% | OVCAR-4 ovarian 63.9% | SK-OV-3 ovarian 83.9% | IGROV1 ovarian 18.8% | HS 578T breast 49.2% | NCI/ADR-RES ovarian 47.8% | T-47D breast 49.6% | BT-549 breast 59.9% | MCF7 breast 54%

COc1cc(NC(C)CCCN)c2ncccc2c1Sc1ccc(Cl)cc1 (stereo unspecified)
inactive: OVCAR-8 ovarian 33.3% | OVCAR-5 ovarian 77.8% | SK-OV-3 ovarian 94.7% | IGROV1 ovarian 38.9% | OVCAR-3 ovarian 58.6% | HS 578T breast 58.9% | NCI/ADR-RES ovarian 91.6% | T-47D breast 58.7% | BT-549 breast 90.9% | MDA-MB-435 melanoma 55.7% | MCF7 breast 26% | HCT-116 colon 23.9% | HCC-2998 colon 12.3% | KM12 colon 34.4%
active: SR leukemia -35.2% | RPMI-8226 leukemia -8.1% | SW-620 colon -69.1%

COc1cc(OC)cc(-c2n/c(=C\c3c(O)[nH]c4ccc(Cl)cc34)cc3c2=Nc2ccccc2-3)c1
active: IGROV1 ovarian -21.3% | SW-620 colon -1.36% | HCT-116 colon 2.45%
inactive: SR leukemia 23.5% | RPMI-8226 leukemia 71.2% | OVCAR-5 ovarian 114% | OVCAR-4 ovarian 16.1% | SK-OV-3 ovarian 114% | OVCAR-3 ovarian 69.7% | HS 578T breast 90.4% | NCI/ADR-RES ovarian 81.6% | T-47D breast 84.9% | BT-549 breast 97.2% | MDA-MB-435 melanoma 99.3% | MCF7 breast 24.3% | HCC-2998 colon 103% | KM12 colon 22.8%

O=c1[nH]c2ccccc2n2cc3cccnc3c12
inactive: SR leukemia 36% | RPMI-8226 leukemia 89.3% | OVCAR-8 ovarian 63.4% | OVCAR-5 ovarian 140% | SK-OV-3 ovarian 82.5% | IGROV1 ovarian 90.2% | OVCAR-3 ovarian 91.8% | HS 578T breast 88.4% | NCI/ADR-RES ovarian 58.8% | T-47D breast 81% | BT-549 breast 111% | MDA-MB-435 melanoma 12.5% | SW-620 colon 31.5% | MCF7 breast 32.2% | HCT-116 colon 33% | HCC-2998 colon 82.1% | KM12 colon 52.6%

CCCCn1c(C)nc2cc(Nc3nc(Cl)nc4nc[nH]c34)ccc21
inactive: SR leukemia 66.7% | RPMI-8226 leukemia 65.4% | OVCAR-5 ovarian 80.6% | OVCAR-4 ovarian 78.9% | SK-OV-3 ovarian 80% | IGROV1 ovarian 70.7% | OVCAR-3 ovarian 91.6% | HS 578T breast 52.7% | NCI/ADR-RES ovarian 94% | T-47D breast 39.3% | BT-549 breast 72.3% | MDA-MB-435 melanoma 90.1% | SW-620 colon 90.4% | MCF7 breast 75.4% | HCT-116 colon 83.6% | HCC-2998 colon 102% | KM12 colon 97.3%

OC(c1cc2c(Cl)cc(Cl)cc2c2cc(C(F)(F)F)ccc12)C1CCCCN1 (stereo unspecified)
active: SR leukemia -63.5% | RPMI-8226 leukemia -44.8% | OVCAR-8 ovarian -61% | OVCAR-5 ovarian -78.5% | SK-OV-3 ovarian -18.3% | IGROV1 ovarian -67.9% | OVCAR-3 ovarian -86% | HS 578T breast -56.1% | NCI/ADR-RES ovarian -60.4% | T-47D breast -78.5% | MDA-MB-435 melanoma -65.5% | SW-620 colon -74.4% | MCF7 breast -75.7% | HCT-116 colon -85.9% | HCC-2998 colon -73.5% | KM12 colon -84.6%
inactive: BT-549 breast 50.4%

N#Cc1ccc(NC(=O)Nc2nc3ccc(OC(F)(F)F)cc3s2)cc1
active: SR leukemia -38.4% | RPMI-8226 leukemia -9.16% | OVCAR-8 ovarian 8.91% | SK-OV-3 ovarian 0.444% | HS 578T breast -0.817% | NCI/ADR-RES ovarian -13.8% | T-47D breast -10.3% | MDA-MB-435 melanoma -25.6% | MCF7 breast 6.26% | HCT-116 colon -3.77% | HCC-2998 colon -5.67%
inactive: OVCAR-5 ovarian 16% | IGROV1 ovarian 13.2% | OVCAR-3 ovarian 28.9% | SW-620 colon 13.6% | KM12 colon 10.5%

CCN1CCN(Cc2ccc(NC(=O)c3nc4ccc5[nH]ncc5c4c4c3CCCC4)cc2C(F)(F)F)CC1
inactive: OVCAR-5 ovarian 48.9% | OVCAR-4 ovarian 22.6% | SK-OV-3 ovarian 91.7% | HS 578T breast 84.8% | NCI/ADR-RES ovarian 18.8% | BT-549 breast 79.6%
active: SR leukemia -29.2% | RPMI-8226 leukemia -24.6% | IGROV1 ovarian -47.6% | OVCAR-3 ovarian -70.5% | T-47D breast -69.3% | MDA-MB-435 melanoma -87.9% | SW-620 colon -58.3% | MCF7 breast -71.4% | HCT-116 colon -77.9% | HCC-2998 colon -58.1% | KM12 colon 4.08%

CC(C)(C)CC(C)(C)NCc1cc(C(C)(C)C)cc(CNC(C)(C)CC(C)(C)C)c1O
active: SR leukemia 1.23% | RPMI-8226 leukemia 8.02%
inactive: OVCAR-8 ovarian 86.4% | OVCAR-5 ovarian 68.6% | SK-OV-3 ovarian 81.3% | IGROV1 ovarian 61.1% | OVCAR-3 ovarian 79.2% | HS 578T breast 67.6% | NCI/ADR-RES ovarian 55% | T-47D breast 14.5% | MDA-MB-435 melanoma 81.5% | SW-620 colon 75.3% | MCF7 breast 31.6% | HCT-116 colon 26.1% | HCC-2998 colon 31.1% | KM12 colon 75%
